# High-throughput results from PubChem BioAssay.
# The list is not random: actives were taken first. Their share in the collection is about 10%.
# PNC inhibitor – inhibitors of perinucleolar compartment assembly; AID 2417; activity change (PNC), negative = inhibition, % at 10 µM; actives 3.1% (n = 140,000); PC3M PTB-GFP, PNC prevalence imaging, 16 h; hits give low values;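 active means readout at or below -70, meaning at least 70% loss of cells showing the perinucleolar compartment, a nuclear body marking cancer cells; inconclusive means readout between -30 and a set limit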;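 further: plate controls were DMSO wells for no effect and camptothecin positive control wells for full effect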
#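 Read-out is percentage of cells bearing a perinucleolar compartment, from automated 20x imaging of fixed, Hoechst-stained PC3M PTB-GFP cells. Cells were seeded 4 h, then exposed 16 h to compound (23 nl of library stock) in duplicate plates.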
# HPGD inh – blocks human HPGD enzyme activity; P15428; purified HPGD, NADH fluorescence kinetic, PGE2 substrate; Potency, µM, for the others: at the top dose activity change, negative = inhibition, most hits filed as inhibitors; actives 4.3% (n = 150,000); AID 894; further: potency means the concentration at half of the fitted maximal effect
# Target sequence (P15428 whole entry, looked up): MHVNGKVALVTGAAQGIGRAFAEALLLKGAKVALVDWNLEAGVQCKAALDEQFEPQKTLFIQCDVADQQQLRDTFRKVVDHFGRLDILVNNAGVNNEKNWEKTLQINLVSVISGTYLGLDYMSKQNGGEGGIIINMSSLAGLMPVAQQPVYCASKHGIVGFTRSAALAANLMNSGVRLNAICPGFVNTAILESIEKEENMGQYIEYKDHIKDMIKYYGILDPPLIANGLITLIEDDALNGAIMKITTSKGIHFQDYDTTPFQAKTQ
#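 NADH formation kinetics: reaction with 30 uM PGE2 and 1 mM NAD+ (final), 20 nM enzyme, Tris-HCl pH 8 with Tween 20, after 15 min compound preincubation at room temperature. Fluorescence change, last versus first of five reads.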
# LMNA splice mod – changes lamin A minigene splicing in HeLa cells. HeLa LMNA splicing GFP/RFP minigene ratio, 48 h. Potency, µM (series often up to 46.1 µM), inactives show at the top dose ratio change, negative = inhibition, most hits filed as inhibitors. actives 0.01% (n = 200,000); active means well fitted inhibition curve with a large enough effect in the signal ratio, with a control signal flat, not every such curve was filed as active; inconclusive means small, poorly fitted or top-dose-only effect, or effect the other way, or a change in a side signal; the % refers to the signal ratio; further: potency means the concentration at half of the fitted maximal effect
#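 S3 HeLa cells stably expressing lamin A-EGFP splicing minigene plus DsRed2, 600 cells/well, 48 h compound exposure at 37C. Laser-scanning cytometry; analysed as GFP (500-530 nm)/RFP (575-640 nm) total intensity ratio; 0.5% DMSO vehicle.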
# ALDH1A1 block – inhibitors of human aldehyde dehydrogenase 1A1. P00352. Purified ALDH1A1, NADH fluorescence, propionaldehyde substrate. Potency, µM (series often up to 75.3 µM), without a hit: top-dose activity, negative = inhibition, most hits filed as inhibitors. actives 7.3% (n = 220,000). AID 1030;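 further: potency means the concentration at half of the fitted maximal effect; plate controls were no enzyme wells and a reference inhibitor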
# 12-hLO inh – blocks human 12-lipoxygenase activity; P18054; purified 12-hLO, xylenol orange hydroperoxide absorbance; Potency, µM (highest dose often 57.1 µM), for the others: at the highest dose activity change, negative = inhibition, hits mostly inhibitors; actives 0.12% (n = 150,000); active means well fitted inhibition curve with a large enough effect; inconclusive means small, poorly fitted or top-dose-only effect; further: potency means the concentration at half of the fitted maximal effect; nearly all actives have a fitted effect of over 55% in size
#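 Purified human 12hLO (150 nM), preincubated 15 min with compound, then 40 uM arachidonic acid for 30 min, room temperature, Hepes pH 7.0 with 0.01% Triton X-100. Hydroperoxide detected by ferrous iron/xylenol orange; 573/405 nm absorbance ratio gives reaction progress.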
# An asterisk follows results filed as active; u = inconclusive; x = no result given; [ ] = dose if it differs, or a comment. Unless noted, the call rests on the fitted dose curve; in most records, active means well fitted inhibition curve with a large enough effect (not every such curve was filed as active); inconclusive means small, poorly fitted or top-dose-only effect, or another doubt; inactive means no such curve, though single readings can be large or run the other way. Unless noted, on the % scale 0 is the no-effect control and ±100 the full control effect.
SMILES,PNC inhibitor,HPGD inh,LMNA splice mod,ALDH1A1 block,12-hLO inh
Cc1ccc(-n2c(C3CC3c3ccc(Cl)cc3)n[nH]c2=S)cc1 (centres undefined),u,8.9µM*,-3%,7%,u
O=C(CN1CC(=O)Nc2ccccc21)Nc1ccc(F)c(F)c1,x,x,10%[46 µM],6.3µM*,x
Nc1nc(SCC(=O)c2ccc([N+](=O)[O-])cc2)n[nH]1,x,x,x,3%,x
CCOC(=O)C1CCCN(C(=O)c2sc3nc(-c4ccc(F)cc4)cn3c2C)C1 (centres undefined),-2,-44%,u,10µM*,-5%
Cc1cc(C)cc(N2C(=O)CSC23C(=O)N(CC(=O)NCCc2ccccc2)c2ccccc23)c1 (centres undefined),x,x,3%[46 µM],x,x
C[C@@H]1CCCN(C[C@@H](O)CN2CCCc3ccccc32)C1,x,-12%,x,-1%[13.5 µM],-2%[11.4 µM]
CC(NC(=O)C1CCC1)c1ccc(Cl)cc1 (centres undefined),35,14µM*,15%,0%,1%
C/C(=N\NC(=O)c1cccc(N/N=C(\C)c2ccccc2)c1)c1ccccc1,u,u,-17%,12µM*,-5%
CN(C)c1ncc2nc(-c3ccc(F)cc3)c(=O)n(C3CC3)c2n1,x,u,x,u,-2%
O=S(=O)(c1ccccc1)N1CCC(c2ccncc2)CC1,x,x,2%[46 µM],x,x
C/C=C(\C)C(=O)NCCN1C2=NC[C@@H](C)N2C[C@@H]1Cc1ccc(OC)cc1,x,x,x,0%,x
COc1ccccc1NS(=O)(=O)c1cc(N2Cc3ccccc3C2=N)ccc1N1CCOCC1,x,x,u,8.9µM*,x
O=C1C2=C(CCCC2)C(=O)N1CNc1ccccc1,x,x,u,9%,x
Cc1cc(C2(c3cc(C)c(O)c(C(=O)O)c3)OS(=O)(=O)c3ccccc32)cc(C(=O)O)c1O,x,-5%,x,14%[13.5 µM],5%[11.4 µM]
CCCC(=O)OCCNc1cc(Sc2nccn2C)c2nonc2c1[N+](=O)[O-],-20,28µM*,-19%,u,-1%
c1ccc(C2=NN[C@@H]3c4ccccc4-c4ccccc4N3C2)cc1,x,-18%,x,u,-10%[11.4 µM]
COc1cccc(-c2nnc(SCC3CNC(=O)O3)n2-c2ccc(Cl)cc2)c1 (centres undefined),81,x,2%,0.63µM*,-1%
Cc1ccc(C)c(C(=O)Cn2ncc(Cl)c(Cl)c2=O)c1,-6,-12%,u,14µM*,-3%
CCOc1ccc(C(=O)NCCCn2ccnc2)cc1,-12,-2%,-7%,12%,-1%
CC(O)CNc1cc(N)c([N+](=O)[O-])cc1[N+](=O)[O-] (centres undefined),-17,-19%,-16%,1%,-3%
CC(=O)OCC(=O)Nc1ccc(Br)c(C)c1,x,x,x,20%,x
CCn1c2ccc(OC)cc2c2nc3ccccc3nc21,193,-15%,-26%,-3%,-7%
Cc1nnc(NC(=O)C2CCCO2)s1 (centres undefined),u,13µM*,-8%,8.9µM*,5%
COc1ccc(N=N/C(=C\O)C(=O)c2cccs2)cc1,x,x,-22%[46 µM],14µM*,x
O=C(N=Nc1c(O)n(Cc2ccccc2)c2ccccc12)c1ccc(O)cc1,29,-6%,u,13µM*,-3%
SMILES,PNC inhibitor,HPGD inh,LMNA splice mod,ALDH1A1 block,12-hLO inh
Cc1occc1C(=O)NCc1ccccc1F,51,u,3%,10µM*,-6%
COc1cccc(C(=O)NC2CCN(CC(=O)NCc3ccccc3OC)CC2)c1,1,-4%,3%,-14%,1%
O=C(Cc1cccs1)NNC(=S)NC(=O)c1ccccc1,-9,-17%,u,u,-2%
CCCC(=O)Nc1ccc(NC(=O)c2ccccc2Cl)nc1,-84*,-2%,u,-2%,-1%
CC(Sc1nncn1C)C(=O)Nc1ccc(S(N)(=O)=O)cc1 (centres undefined),x,x,u,4%,x
CC(C)(C)C(=O)NC(=S)Nc1ccccc1C(=O)Nc1ccccc1,45,-3%,2%,25µM*,-9%
Cc1cc(C)c2c(SCc3ccc(Cl)cc3Cl)nc(N)nc2n1,x,-5%,x,-1%[13.5 µM],-9%[11.4 µM]
Cc1ccc(C)c(NC(=O)Cn2cc(S(=O)(=O)N3CCCC3)c(S(=O)(=O)N3CCCC3)c2)c1,x,x,2%[46 µM],x,x
CC(C)CCNC(=O)C(c1ccco1)N(Cc1ccccc1)C(=O)c1snc(C(N)=O)c1N (centres undefined),-123*,-9%,-2%,u,-10%
O=C1c2ccccc2S(=O)(=O)c2cc(C(=O)N(c3ccccn3)c3ccccn3)ccc21,u,-5%,-5%,7%,3%
Nc1nc(SCC(=O)c2ccc(Oc3ccccc3)cc2)n[nH]1,u,-30%,5%,14µM*,-11%
Cc1cc(Cl)ccc1OCC(=O)N1CCC(c2nc3ccccc3o2)CC1,x,x,9%[46 µM],x,x
CCCCCC(=O)/C=C/C=C\CCCCCCCC(=O)O,x,-3%,x,0%,1%
CC[C@](N)(C(=O)O)C(C)C,x,-2%,x,-4%[13.5 µM],-1%[11.4 µM]
O=C(c1cnn2c(C(F)(F)F)cc(-c3ccc4c(c3)OCO4)nc12)N1CCCC1,14,4.5µM*,-6%,0%,-4%
CCCCNc1nc(C)nc2c1nc(-c1ccccc1)n2CCN1CCCC1,x,u,x,u,1%
COc1cc(/C=N/NC(=O)c2ccc(CSc3nc4ccccc4[nH]3)cc2)cc(OC)c1OC,-85*,u,-18%,u,0%
CC(Oc1ccc(Cl)cc1Cl)C(=O)Nn1cnnc1 (centres undefined),-119*,4%,1%,5%,4%
Cc1ccc(C)c(C(C)NC(=O)c2ccc(Br)o2)c1 (centres undefined),x,x,x,4µM*,x
CC(C)C(c1nnnn1C1CCCC1)N1CCc2ccccc21 (centres undefined),40,-11%,1%,u,-7%
Cc1cc(S(=O)(=O)N2CCC(N3CCCCC3)CC2)ccc1-n1cnnn1,-30,-12%,13%,0.028µM*,-3%
COC(=O)C1=C(O)/C(=C\c2ccc(CNS(=O)(=O)c3ccc(Cl)cc3)o2)N=C1C,-10,-10%,-9%,-8%,u
COc1ccc2nc(NC(=O)CSc3nccc(C)n3)sc2c1,13,-23%,19%,4%,-7%
COCCNC(=O)C(=O)Nc1c2c(nn1-c1ccccc1)CS(=O)(=O)C2,x,x,-4%[46 µM],x,x
CCOC(=O)c1csc(NC(=O)CSc2nnnn2-c2ccc3c(c2)OCCO3)n1,-88*,-8%,u,4%,-1%
CCCCCC(O)(CCN1CCCCC1)c1ccc(OCC)cc1 (centres undefined),x,x,x,1.8µM*,x
